IMPase Li cell = IMPase inhibition in cells with lithium potentiation; CHO-M1 cells, IP1 TR-FRET (IP-One), carbachol + lithium; Potency, µM (highest dose often 59.4 µM), for the others: at the top dose activity, negative = IMPase inhibition, most hits filed as inhibitors; actives 0.35% (n = 210,000);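 further: IP1 builds up when IMPase is blocked and the TR-FRET signal falls; plate controls were basal vehicle for no effect and high inhibitor control for full effect; nearly all actives have a fitted effect of over 50% in size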
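Readout is a homogeneous TR-FRET IP1 immunoassay (Ex 320, Em 665 and 620), where raised cytosolic IP1 lowers signal. Cells were CHO-M1 treated 30 min at 37C with test compounds plus a little lithium; AC50 values came from Hill-equation fitting.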
HPGD inh = inhibitors of human 15-hydroxyprostaglandin dehydrogenase (HPGD); purified HPGD, NADH fluorescence kinetic, PGE2 substrate; Potency, µM, inactives show top-dose activity change, negative = inhibition, usual class: inhibitors; actives 4.3% (n = 150,000); AID 894; active means well fitted inhibition curve with a large enough effect, not every such curve was filed as active; inconclusive means small, poorly fitted or top-dose-only effect, or another doubt; inactive means no such curve, though single readings can be large or run the other way
Target sequence (P15428 whole entry, looked up): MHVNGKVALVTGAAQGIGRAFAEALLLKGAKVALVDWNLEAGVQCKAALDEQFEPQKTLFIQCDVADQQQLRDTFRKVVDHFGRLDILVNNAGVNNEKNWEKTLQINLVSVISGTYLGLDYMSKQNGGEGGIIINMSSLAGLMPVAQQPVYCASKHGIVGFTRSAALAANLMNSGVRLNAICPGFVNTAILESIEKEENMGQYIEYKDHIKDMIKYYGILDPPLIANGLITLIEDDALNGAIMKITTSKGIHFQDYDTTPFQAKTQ
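NADH formation kinetics: reaction with 30 uM PGE2 and 1 mM NAD+ (final), 20 nM enzyme, Tris-HCl pH 8 with Tween 20, after 15 min compound preincubation at room temperature. Fluorescence change, last versus first of five reads.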
ALDH1A1 inh = inhibitors of human aldehyde dehydrogenase 1A1 | P00352 | Purified ALDH1A1, NADH fluorescence, propionaldehyde substrate | Potency, µM (series often up to 75.3 µM), inactives show top-dose activity, negative = inhibition, actives largely listed as inhibitors | actives 7.3% (n = 220,000) | AID 1030; active means well fitted inhibition curve with a large enough effect, not every such curve was filed as active; inconclusive means small, poorly fitted or top-dose-only effect, or another doubt; inactive means no such curve, though single readings can be large or run the other way;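 further: plate controls were no enzyme wells and a reference inhibitor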
Luc counter = counter-screen: inhibitors of Kinase-Glo firefly luciferase; Q27757; Kinase-Glo luciferase, ATP luminescence, 8 min; Potency, µM (highest dose often 38.3 µM), inactives show top-dose activity change, negative = inhibition, actives largely listed as inhibitors; actives 0.28% (n = 200,000); AID 1379; further: nearly all actives have a fitted effect of over 60% in size
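Luminescence was the read-out, taken after 8-minute incubation at ambient temperature. Luciferase turned over luciferin with 10 uM ATP in imidazole pH 7.2 buffer containing KCl, MgCl2, Tween 20 and BSA.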
LMNA splice mod = LMNA splicing modulation | Potency, µM (highest dose often 46.1 µM), without a hit: top-dose ratio change, negative = inhibition, usual class: inhibitors | actives 0.01% (n = 200,000) | HeLa LMNA splicing GFP/RFP minigene ratio, 48 h | AID 1487; active means well fitted inhibition curve with a large enough effect in the signal ratio, with a control signal flat, not every such curve was filed as active; inconclusive means small, poorly fitted or top-dose-only effect, or effect the other way, or a change in a side signal; the % refers to the signal ratio
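S3 HeLa stable clones carrying a lamin A-EGFP splicing minigene plus DsRed2 were seeded at 600 cells/well in Opti-MEM with 2% FBS, pin-dosed and incubated 48 h at 37°C. Acumen cytometry (488 nm) gave the GFP/RFP total-intensity ratio.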
Numbers without * were called inactive; u = inconclusive; x = no result given; ! = not active in a repeat; [ ] = dose if it differs, or a comment. The list is not random: actives were taken first. Their share in the collection is about 9%. Unless noted, the call rests on the fitted dose curve; in most records, active means well fitted curve in the direction sought with a large enough effect; inconclusive means small, poorly fitted or top-dose-only effect, or another doubt; inactive means no such curve, though single readings can be large; an effect the other way counts as inactive or inconclusive. Unless noted, on the % scale 0 is the no-effect control and ±100 the full control effect; potency means the concentration at half of the fitted maximal effect.

SMILES	IMPase Li cell	HPGD inh	ALDH1A1 inh	Luc counter	LMNA splice mod
O=C(Nc1ccc(Cl)cc1)OCCn1nnnc1C(c1ccccc1)N1CCOCC1 (centres undefined)	24%[38.3 µM]	-17%	-1%	0%	0%
COc1ccccc1NS(=O)(=O)c1cc(NC(=O)C2CCCC2)ccc1N1CCOCC1	7%	x	10µM*	1%	u
COc1ccccc1N1CCN(C(=O)/C=C/c2ccco2)CC1	3%	3%	-5%	2%	-1%
Cc1cc(C)nc(SCC(=O)Nc2ccc(N3CCOCC3)c(Cl)c2)n1	32%[38.3 µM]	-7%	22µM*	-1%	u
O=C(CNc1ccccc1)c1ccc([N+](=O)[O-])cc1	24%	u	3.5µM*	-2%	-11%
COc1ccc(C(=O)NCc2ccccc2OC)c(OC)c1	-3%[38.3 µM]	28µM*	u	-2%	-6%
O=C(CSc1ccc2nnc(-c3ccc(F)cc3)n2n1)N1CCCc2ccccc21	-1%	-3%	14µM*	-1%	u
Cc1ccc(SCCC(=O)N2CCCC2)cc1	50%[38.3 µM]	14µM*	u	-2%	u
Cn1c(=O)c2c(nc(NN=C3CCCCC3)n2C)n(C)c1=O	32%	x	u	11µM*	x
N=C1c2ccccc2CN1c1ccc(N2CCOCC2)c(S(=O)(=O)Nc2ccc(Cl)cc2)c1	x	x	1.8µM*	x	x
Cn1cc(C(=O)CCl)c2ccccc21	0%	x	0.063µM*	1%	u
COCCNC(=O)COc1cccc2c1OC(C)(C)C2	0%	x	5%	1%	x
CCCCCOc1ccc(CSC(=N)N)cc1[N+](=O)[O-]	14%[38.3 µM]	1%	-4%	-8%	u
CCOc1ccc(S(=O)(=O)N(CC)CC)cc1NS(=O)(=O)c1ccc(F)c(F)c1F	1%	-1%	u	0%	-16%
C/C(=N\NC(N)=O)C1(C)CCCCC1	-8%[38.3 µM]	-10%	25µM*	1%	14%
CCNc1ncc2ncc(=O)n(C3CC3)c2n1	-15%	x	u	x	17%
COCCn1c(=O)c(-c2cccs2)nc2cnc(OC)nc21	-17%	x	u	x	-10%
Cc1noc(C)c1COc1ccc(C(=O)OCC(=O)NCc2ccccc2Cl)cc1	-1%	-13%	-6%	0%	-10%
COc1ccccc1-n1c(CNc2ccc(F)cc2)nnc1SCC(=O)Nc1cc(C)on1	-3%	-18%	6%	1%	-15%
CCOC(=O)COc1ccc(Br)cc1/C=C\c1[nH]c(=O)[nH]c(=O)c1[N+](=O)[O-]	4%	16µM*	u	8%	u
CNC(=S)N/N=C(\C)c1cccc([N+](=O)[O-])c1	-6%	-19%	13µM*	5%	-10%
O=C(COC(=O)c1ccc([N+](=O)[O-])s1)Nc1ncc(C(F)(F)F)cc1Cl	-2%	-27%	18µM*	-1%	2%
CCOc1ccc(NC(=O)CN2CCN(CC(=O)c3ccc(OC)c(OC)c3)CC2)cc1	8%[38.3 µM]	-11%	7.1µM*	0%	2%
Cc1cc(=O)[nH]c(SCC(=O)Nc2nnc(CC(C)C)s2)n1	17%[38.3 µM]	32µM*	-4%	2%	-12%
CCCCN1C(=O)CC(Sc2ccccc2C(=O)O)C1=O (centres undefined)	-2%[38.3 µM]	2%	u	-6%	2%
SMILES	IMPase Li cell	HPGD inh	ALDH1A1 inh	Luc counter	LMNA splice mod
CCc1cccc2c(C(=O)CSc3nncn3C)c[nH]c12	3%	x	10%	-2%	-14%[46 µM]
C[C@@H](NC(=O)c1nc[nH]c1C(=O)N[C@@H](Cc1ccccc1)C(=O)OC(C)(C)C)c1ccccc1	12%	x	1%	x	x
COC(=O)c1ccc2c(=O)n(Cc3ccco3)c(SCC(=O)Nc3ccc(C)c(Cl)c3)nc2c1	u	-2%	u	0%	15%
Cc1ccc(C)c(NC(=O)CCC(=O)NNC(=S)Nc2ccccc2)c1	6%	x	5%	1%	14%[46 µM]
Cc1cc(-c2csc(NC(=O)c3ccc(=O)n(C)n3)n2)c(C)n1CC1CCCO1 (centres undefined)	-4%[38.3 µM]	-10%	20µM*	-14%	-3%
CC1(C)Cc2c(C#N)c(SCCC#N)nc(N3CCOCC3)c2CS1	11%[38.3 µM]	2%	u	-3%	-5%
Nc1cnn(Cc2ccc(F)cc2)c1	6%	x	-1%	-1%	u
CCOC(=O)CNC(=O)N1CCCC(CCC(=O)NCc2ccc(F)c(F)c2)C1 (centres undefined)	-3%	x	32µM*	8%	x
COc1cc(/C=C/C(=O)N2CCCc3ccccc32)cc(OC)c1OC	7%	-10%	14µM*	0%	u
Cc1cc(=O)[nH]c2c(N=Nc3ccc(O)cc3)c(N)nn12	37%	x	18µM*	-3%	x
O=C(N/N=C/c1cnc2ccccc2n1)c1cccc(F)c1	5%	-17%	u	10%	-3%
COc1ccc(OC)c(C(=O)CSc2nnc(Cc3cccs3)n2C)c1	30%[38.3 µM]	-21%	22µM*	1%	10%
Cc1nn2c([nH]c(=O)c3ccccc32)c1C=O	10%[38.3 µM]	16µM*	-1%	-4%	16%
CCO[C@H](c1cc(OC)cc([N+](=O)[O-])c1OC)[C@H](C)/C=C\CC(=O)OC	x	x	2%[13.5 µM]	x	x
Cc1cc(N=Cc2c(O)ccc3ccccc23)no1	x	x	u	x	3%
CC1CCN(C(C(=O)NC2CCCCC2)c2cc3c(cc2[N+](=O)[O-])OCO3)CC1 (centres undefined)	1%	-29%	u	4%	0%
CCOC(=O)c1c(C)oc2nc(C)nc(NCC3CCN(Cc4cccc(C)c4)CC3)c12	x	x	x	x	5%[46 µM]
O=C(Nc1cc(C(F)(F)F)ccc1Cl)C(Sc1nnc(-c2cccs2)o1)c1ccccc1 (centres undefined)	x	x	1µM*	x	u
CCN(CC)CCNC(=O)c1ccc(NC(=O)COc2ccccc2F)cc1	15%	x	-10%	4%	2%[46 µM]
S=C1NC2=C(CCC/C2=C\c2ccc(Cl)cc2)C(c2ccc(Cl)cc2)N1 (centres undefined)	x	x	13µM*	x	x
COc1ccc(OC)c(C(=O)Cn2c3[n+](c4ccc(C(F)(F)F)cc42)CCCCC3)c1	9%	x	2%	4%	-27%[46 µM]
CC(C)CC1=NN2C(=N)/C(=C\c3coc4ccccc4c3=O)C(=O)N=C2S1	2%	x	11µM*	0%	x
Cc1cccc(Cn2c(=O)n(CC3CCC(C(=O)N4CCC(C)CC4)CC3)c(=O)c3sccc32)c1 (centres undefined)	x	x	x	x	7%[46 µM]
COc1cccc(N2C(=O)c3ccncc3C2=O)c1	-11%[38.3 µM]	-14%	-4%	11%	6%

Compound activity from PubChem BioAssay.
